An excerpt weighted towards active compounds, which were near 3.1% of everything screened.
MBD2 inh = inhibitors of human MBD2 binding to methylated oligonucleotide. 370,000 tested, 0.31% active. inhibition, % at 4.4 µM. TR-FRET. Q9UBB5. AID 686964; in the data active = inhibition above about 13%
Neddylation inh = cullin neddylation inhibition; AID 651699; P61081+Q13564; 360,000 tested, 0.58% active; calls only at 25 µM; TR-FRET cullin neddylation, biochemical; in the data active = inhibition above about 36%
UHRF1 binding = blocks human UHRF1 binding to methylated DNA. UHRF1 binding to methylated oligo, TR-FRET. AID 687016. 370,000 tested, 0.75% active. inhibition, % at 4.4 µM; in the data active = inhibition above about 21%;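 also: UHRF1 SRA domain binding a hemimethylated CpG hairpin DNA probe; 0% = median of test compound wells and 100% = reference inhibitor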
proKLK7 act = activates the human kallikrein-7 zymogen; 370,000 tested, 0.9% active; purified proKLK7, EDANS-DABCYL substrate fluorescence; 100% is mature enzyme control, 0% vehicle; activation, % at 7 µM; P49862;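 active = activation above the mean of all tested compounds plus 3 SD, computed per campaign excluding outliers beyond control limits, cut at about 13% in these data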
Target sequence (P49862 whole entry, looked up): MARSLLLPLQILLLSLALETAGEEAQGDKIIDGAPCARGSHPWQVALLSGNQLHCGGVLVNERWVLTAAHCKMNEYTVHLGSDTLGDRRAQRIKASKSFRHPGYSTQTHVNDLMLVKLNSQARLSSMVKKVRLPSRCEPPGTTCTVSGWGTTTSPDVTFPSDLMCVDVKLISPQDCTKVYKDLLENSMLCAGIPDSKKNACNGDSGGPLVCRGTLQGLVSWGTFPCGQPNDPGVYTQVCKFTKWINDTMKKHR
Rin1-Abl PPI inh = blocks binding of human Rin1 to Abl; P00519+Q13671; inhibition, % at 7.35 µM; 360,000 tested, 0.4% active; AID 588664; TR-FRET Rin1/Abl binding, biochemical; in the data active = inhibition above about 5%, passing the limit was not always enough
LEDGF integ inh = blocks HIV-1 LEDGF/p75-dependent DNA integration; TR-FRET IN-LEDGF/p75 DNA integration, Eu/Cy5; inhibition, % at 3.7 µM; 370,000 tested, 0.64% active; AID 743269;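 active = inhibition above the screen-wide mean plus 3 SD, cut at about 13% in these data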;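 also: signal is the Cy5 over europium emission ratio at 671 and 618 nm; 0% = plate median of compound wells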
* = called active by the depositor; i = inactive; / = not tested or not shown; + = active, no number.

SMILES	MBD2 inh	Neddylation inh	UHRF1 binding	proKLK7 act	Rin1-Abl PPI inh	LEDGF integ inh
Cc1cccc(N(Cc2ccccc2)C(=O)c2cccc(S(=O)(=O)N3CC(C)OC(C)C3)c2)c1 (stereo not drawn)	0	i	3	0	1	2
Cc1ccc(S(=O)(=O)N2CCOCC2)cc1NC(=O)CNCc1ccccn1	0	i	27*	0	-5	-3
Oc1ccc(C2C=C(c3ccc(F)cc3)Nc3ncnn32)cc1 (stereo not drawn)	4	/	2	27*	-4	-5
COc1cccc(NC(=S)N(CCc2c(C)[nH]c3ccc(C)cc23)Cc2cccs2)c1	4	i	-1	-1	2	-4
Cc1onc(-c2ccccc2Cl)c1C(=O)Nc1ccccc1C(N)=O	-1	i	2	0	4	0
Nc1ccccc1O	/	i	/	/	6	/
O=C(CN1C(=O)C(=O)N(C2CCCC2)C1=O)Nc1cc(Cl)ccc1[N+](=O)[O-]	2	i	-2	0	-2	0
COc1cc(/C=C/C(=O)Nc2ccc3[nH]c(=O)[nH]c3c2)cc(OC)c1OC	-3	i	-5	1	-7	-3
Cc1cccc(NC(=O)CSc2ccc(-c3ccc4c(c3)OCO4)nn2)c1C	13	i	27*	0	-3	2
COc1cc(-c2nc(C(=O)NCC3CCCO3)cc3c2[nH]c2ccccc23)cc(OC)c1OC (stereo not drawn)	-1	+	-2	-7	4	-2
CCn1c2ccccc2c2cc(NC(C)=O)ccc21	1	i	1	1	-2	-3
N=c1c(C(=O)NCc2ccc(F)cc2)cc2c(=O)n3ccccc3nc2n1Cc1ccco1	-6	+	-7	-3	-11	3
CC(Oc1ccc2ccc(=O)oc2c1)C(=O)N1CCOCC1 (stereo not drawn)	4	+	6	-17	-3	3
C[C@H]1COc2cc(N3CC[C@H](O)C3)ccc2S(=O)(=O)N1	2	i	62*	0	/	-5
Cc1ccc2nc(-c3ccccc3)cn2c1	1	+	4	0	-2	3
CN(C)CCN1C(=O)CCC2(C)C1=CCC1C2CCC2(C)C1CCC2(C)O (stereo not drawn)	-2	i	80*	0	1	-1
O=C(NNC(=O)c1cccs1)c1ccc(Cl)nc1	0	i	2	0	-1	-1
CCn1c(SCC(=O)Nc2ccccc2-c2ccccc2)nnc1-c1ccc(C)cc1	2	/	2	0	/	-4
O=C(CC12CC3CC(CC(Br)(C3)C1)C2)NC1CCCC1	1	i	0	-1	-1	-1
CC(C)(C)c1ccc(C(=O)Nc2cccc(-n3cnnn3)c2)cc1	1	i	1	0	2	4
O=C(O)c1ccc2c(c1)[C@@H]1C=CC[C@@H]1[C@H](c1ccccn1)N2	91*	i	98*	1	21*	95*
COc1cc(NC(=O)N2c3ccccc3Sc3ccccc32)c(C(=O)O)cc1OC	-6	+	-1	-14	1	4
COc1ccc(Cc2c(-c3ccc(F)cc3)nc3ccc(C)cn23)c(C)c1	4	/	21*	-1	/	-2
Cc1ccc2nc(-c3ccc4c(c3)OCCO4)cc(C(=O)O)c2c1	-2	+	3	0	-2	2
Cc1cccc(C)c1NC(=O)C1(NC(=O)Cn2cccc([N+](=O)[O-])c2=O)CCCCC1	3	i	24*	-1	1	-3
SMILES	MBD2 inh	Neddylation inh	UHRF1 binding	proKLK7 act	Rin1-Abl PPI inh	LEDGF integ inh
O=c1[nH]c2ccccc2nc1/C=C/c1ccccc1	4	+	-2	-10	0	1
C#CCOCCOCCOCCNc1nc(N2CCN(C(=O)CCCCCCCCCCNC(=O)[C@@H](CCSC)n3cc(CCO)nn3)CC2)nc(N2CCN(C(=O)CCCCCCCCCCNC(=O)[C@H](CCCN=C(N)N)n3cc(C[C@@H](C)CC)nn3)CC2)n1	/	i	/	/	27*	/
OC1CCCN(Cc2cccc3ccccc23)C1 (stereo not drawn)	-6	i	3	0	2	5
CCCCNC(=O)C1c2ccccc2OCC(=O)N1C1CC1 (stereo not drawn)	3	i	21*	0	/	4
CCN(CC(=O)Nc1c(F)cccc1F)C(=O)CNC(=O)c1ccc(Br)o1	4	i	0	0	-2	-2
Cc1cn2nc(N)c3ccccc3c2n1	-1	/	-1	1	1	1
CCCCc1ccc(NC(=O)COC(=O)c2ccc3ncsc3c2)cc1	1	i	1	1	1	0
CN(Cc1ccccc1)S(=O)(=O)c1cccc(C(=O)OCc2ccccc2Cl)c1	1	/	-1	-1	/	0
Cc1cc(C(=O)OCC(=O)NC2(C#N)CCCCC2)c(C)o1	-3	i	-1	0	3	5
COc1ccc(/C=C/C(=O)O)cc1S(=O)(=O)NCc1ccccc1	8	i	13	1	-2	88*
O=C(CCN=C1NS(=O)(=O)c2ccccc21)OCC(=O)c1ccccc1	0	i	32*	-1	3	1
O=C(CSc1nc2ccccc2s1)N1CCCCC1	-5	i	42*	-1	2	2
Cc1csc(SCC(=O)N(C)C2CCS(=O)(=O)C2)n1 (stereo not drawn)	-1	i	-3	0	2	0
CCOc1ccc2[nH]c3c(NCCc4ccc(OC)c(OC)c4)ncnc3c2c1	2	/	45*	0	-1	-7
COc1ccc(OC)c(NC(=O)c2csc(Cl)c2OC)c1	2	i	-1	0	-2	-4
CC1CN(C(=O)c2ccccc2Oc2ccccc2)CC(C)O1 (stereo not drawn)	4	i	33*	0	-3	3
COc1ccc(-c2cc(C(=O)N3CCCCCC3)c3ccccc3n2)c(OC)c1	2	+	14	-2	-2	8
COc1cc(O)c(C(CCN2CCN(c3ccccc3)CC2)c2ccc(N(C)C)cc2)c(OC)c1 (stereo not drawn)	8	i	22*	0	1	3
CCOc1c(C#N)c(C#N)c2nc(C)cc(C)n12	-1	i	-2	0	2	-3
CC(=O)Nc1ccc(-c2cn3cc(C)ccc3n2)cc1	-4	/	-1	2	-3	0
COc1cccc(N(C(=O)c2snc(C(N)=O)c2N)C(C(=O)NCC2CCCO2)c2ccc(C)o2)c1 (stereo not drawn)	-1	i	0	0	3	2
COc1ccc(/C=C/C(=O)OCC(=O)N2CCCCCC2)cc1OC	1	i	-2	4	-1	-2
CCCn1c(CNC(=O)c2ccccc2)nc2ccccc21	-4	i	-3	1	4	-2
Cn1c(=O)c2c(nc(CN3CCN(C(=O)c4ccco4)CC3)n2Cc2ccc(Cl)cc2)n(C)c1=O	1	i	0	1	-2	0
COc1ccc(CNC(=O)CSc2nc3ccccc3n2C(C)=O)cc1	7	i	24*	0	3	5

Assay outcomes as filed in PubChem.
